KinaseGlo FLuc: blocks Kinase-Glo luciferase, a counter-screen artifact. 200,000 compounds, 0.28% hits. Potency, µM (series often up to 38.3 µM), inactives show at the highest dose activity change, negative = inhibition, actives largely listed as inhibitors. AID 1379. Kinase-Glo luciferase, ATP luminescence, 8 min. Q27757; further: on the % scale 0 is the no-effect control and ±100 the full control effect; nearly all actives have a fitted effect of over 60% in size
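Kinase-Glo luciferase light output from ATP and luciferin was measured with 10 uM ATP, within the enzyme's linear range. Buffer: 50 mM imidazole pH 7.2, 50 mM KCl, 7 mM MgCl2, 0.01% Tween 20, 0.05% BSA; luminescence read after 8 min at ambient temperature.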
ELG1 genotoxic: inducers of genotoxicity in HEK293T ELG1-luciferase cells; HEK293T ELG1-luciferase reporter, luminescence, 16 h; Potency, µM (highest dose often 46 µM), without a hit: top-dose activity change, positive = activation, hits mostly activators; 330,000 compounds, 1.3% hits; further: % of control where 0% means no effect; nearly all actives have a fitted effect of over 60% in size
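Reporter readout depends on ELG1 protein level, which increases with genetic stress. After 16 hr compound exposure at 37 °C, luciferase activity was quantified using ONE-Glo.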
FLuc counter: counter-screen for miR-21 project: firefly luciferase inhibitors or activators. P08659. purified FLuc, Km substrates, luminescence inhibition. 360,000 compounds, 6.9% hits. Potency, µM (series often up to 57.5 µM), inactives show at the highest dose activity change, negative = inhibition, most hits filed as inhibitors;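 further: plate controls were vehicle for no effect and reference inhibitor for full effect; nearly all actives have a fitted effect of over 55% in size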
Target sequence (P08659 whole entry, looked up): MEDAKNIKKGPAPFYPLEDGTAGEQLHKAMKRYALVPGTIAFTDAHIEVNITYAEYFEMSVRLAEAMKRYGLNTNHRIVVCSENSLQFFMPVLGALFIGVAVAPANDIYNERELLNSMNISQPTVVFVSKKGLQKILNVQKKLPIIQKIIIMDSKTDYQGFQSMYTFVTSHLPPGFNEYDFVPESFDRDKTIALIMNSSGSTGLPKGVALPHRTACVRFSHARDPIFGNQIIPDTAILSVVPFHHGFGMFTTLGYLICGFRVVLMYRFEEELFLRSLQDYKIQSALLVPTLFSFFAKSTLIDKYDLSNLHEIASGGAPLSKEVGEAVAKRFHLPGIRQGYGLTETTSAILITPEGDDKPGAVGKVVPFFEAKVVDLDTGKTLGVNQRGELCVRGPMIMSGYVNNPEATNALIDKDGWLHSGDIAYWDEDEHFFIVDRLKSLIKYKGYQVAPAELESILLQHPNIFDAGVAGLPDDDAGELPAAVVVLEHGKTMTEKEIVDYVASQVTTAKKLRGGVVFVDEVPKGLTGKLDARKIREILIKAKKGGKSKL
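Purified P. pyralis luciferase (10nM final) with 10uM D-luciferin and 10uM ATP (Km levels) in 50mM Tris acetate pH 7.5, 10mM Mg acetate, 0.01% Tween-20, 0.05% BSA; qHTS 6-point titration, ~60 µM downward; luminescence read.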
SMN2 splice enh: increases expression of the SMN2 splice variant; HEK293 SMN2-luciferase splicing reporter, luminescence, 30-36 h; Potency, µM (top dose mostly 46.1 µM), inactives show top-dose activity change, positive = activation, actives largely listed as activators; 210,000 compounds, 2.8% hits; further: % of control where 0% means no effect; nearly all actives have a fitted effect of over 55% in size
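qHTS luciferase splicing reporter: luminescence rises when SMN2 exon 7 is included in transfected HEK293 cells. Compound exposure lasted 30-36 h at 37C, with 4.5 mM final sodium butyrate as control, followed by a ONE-Glo read.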
NPC1 prom act: NPC1 promoter activation | 320,000 compounds, 2.4% hits | AID 485313 | Huh7 NPC1 promoter luciferase reporter, 24 h | Potency, µM (doses to about 9.22 µM), inactives show at the top dose activation, usual class: activators; further: % of control where 0% means no effect; nearly all actives have a fitted effect of over 60% in size
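Readout is luciferase luminescence, reflecting NPC1 promoter activation in stably transfected Huh7 cells after 24 h compound exposure at 37 °C in reduced-serum medium with 10% FBS.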
Rab9 prom act: activates the Rab9 promoter | Huh7 Rab9 promoter-luciferase reporter, luminescence, 24 h | AID 485297 | Potency, µM (series often up to 9.22 µM), without a hit: at the top dose activation, negative = inhibition, usual class: activators | 320,000 compounds, 2.8% hits; further: % of control where 0% means no effect; nearly all actives have a fitted effect of over 60% in size
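Using Huh7 cells stably transfected with Rab9 promoter–luciferase, compounds were incubated 24 h at 37 °C, 5% CO2; luciferase luminescence was read 10 min after reagent addition.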
Numbers without * were called inactive; ? = inconclusive; / = no result shown; ! = not active in a repeat. Compounds with a hit are over-represented: about 7.5% of the library has one in this group of screens. The call rests on the fitted dose curve; in most records, active means well fitted curve in the direction sought with a large enough effect; inconclusive means small, poorly fitted or top-dose-only effect, or another doubt; inactive means no such curve, though single readings can be large; an effect the other way counts as inactive or inconclusive. Potency means the concentration at half of the fitted maximal effect.

SMILES	KinaseGlo FLuc	ELG1 genotoxic	FLuc counter	SMN2 splice enh	NPC1 prom act	Rab9 prom act
COc1cccc(C(=O)COC(=O)c2cc(-c3cccs3)nc3ccccc23)c1	/	/	-17%	0%	/	/
CC(=O)c1ccc(NC(=S)NC2CCCC(C)C2C)cc1 (stereo not given)	0%	1%	?	12%	-2%	2%
CCC(=O)Nc1ccc2c(c1)ncn2-c1ccccc1C	0%	4%	0%	1%	-2%	0%
Cc1ccc(Cc2cn3cc(-c4ccccc4)nc3s2)cc1	/	/	0.15µM*	2.8µM*	/	/
COc1cccc2c1cc1c(=O)n(CC(=O)NCc3ccco3)nc(C)n12	/	/	-5%	-3%	/	/
C/C(=N\Nc1ccc(F)cc1F)c1ccccc1O	1%	?	19µM*	7%	2%	12%
COc1ccc(OC)c(Nc2ncnc3c2cnn3-c2cccc(Cl)c2)c1	/	/	0%	/	/	/
Cc1ccccc1C(=O)Oc1ccc2ccc(O)cc2c1	/	5.8µM*	6.7µM*	/	?	-3%
O=C(Nc1ccc([N+](=O)[O-])cc1Cl)c1cc(Cl)ccc1O	-5%	?	0.21µM*	25µM*!	0.065µM*	0.1µM*
COc1ccc(NC(=O)/C(C#N)=C/c2ccc(-c3ccccc3C(=O)O)o2)cc1	/	7%	6.7µM*	/	23%	17%
O=C(NCc1ccc(Cl)cc1)c1csc(-c2cccnc2)n1	/	-8%	0%	/	5%	-6%
O=C(N/N=C/c1ccncc1)c1cccc(N/N=C/c2ccncc2)c1	2%	-2%	11µM*	?	3.5µM*	?
Cn1c(CSCc2ccc(F)cc2)nnc1SCC(=O)Nc1cccc(C(=O)O)c1	/	1%	1%	/	-3%	-2%
Cc1ccc(C)c(C(=O)Nc2nc3ccccc3[nH]2)c1	/	-6%	-5%	/	27%	27%
Cc1cc(Cl)ccc1OCC(=O)Nc1cccc(S(=O)(=O)NC2=NCCCCC2)c1	/	-5%	13µM*	/	8%	1%
O=C(CNc1cccc2ccccc12)N/N=C/c1ccc[nH]1	/	7%	-2%	/	-37%	-44%
COc1ccc(/C=N/NC(=O)c2cc(C34CC5CC(CC(C5)C3)C4)[nH]n2)cc1OC	-1%	3%	?	5%	-5%	-3%
Cc1ccc(NC(=O)CCCn2c(=O)c3cccn3c3ccccc32)c(C)c1	/	/	-18%	/	/	/
CCOc1cc(-c2nc3ccccc3s2)ccc1O	/	?	15µM*	/	?	15%
COc1ccc2[nH]c3c(NCc4ccco4)ncnc3c2c1	-6%	9%	9.5µM*	2%	?	4µM*
Cc1cc(C(=O)CSc2nnc(-c3ccccc3F)o2)c(C)n1Cc1cccs1	-5%	1%	?	-30%	-3%	-6%
N#CC1(c2nc3ccccc3[nH]2)CC1c1ccc2c(c1)OCO2 (stereo not given)	0%	3%	19µM*	11%	1%	0%
COc1ccccc1C(=O)NCCC(=O)NCc1ccncc1	/	3%	-1%	/	0%	-1%
Cc1ccc(C)n1-n1c(C)nc2sc(-c3ccccc3)cc2c1=O	-1%	?	17µM*	-16%	?	?
CS(=O)(=O)Nc1ccc(-c2cc(/C=C3\SC(N)=NC3=O)c[nH]c2=O)cc1	/	4%	9%	/	-4%	-1%
SMILES	KinaseGlo FLuc	ELG1 genotoxic	FLuc counter	SMN2 splice enh	NPC1 prom act	Rab9 prom act
C/C(=N\OCc1ccc(C#N)cc1)c1ccc(S(=O)(=O)N(C)C)cc1	/	1%	21µM*	/	?	11%
Cc1c(N=C/C=C/c2ccccc2)cnn1C	0%	2%	6.7µM*	-10%	1%	2%
Cc1ccc(Cl)cc1N1CCN(C(=O)CCCCCn2c(=O)[nH]c3ccccc3c2=O)CC1	/	/	-3%	/	/	/
O=C(O)CC(C(=O)O)N1C(=O)/C(=C/c2ccc(-c3nc4ccccc4s3)o2)SC1=S (stereo not given)	0%	4%	19µM*	26%	0%	-7%
O=C(O)c1ccc(/C=N\Nc2ccc(S(=O)(=O)N3CCOCC3)cc2[N+](=O)[O-])cc1	/	3%	-3%	/	1%	-3%
CC1(NC(=O)/C=C/c2nc3ccccc3s2)CCS(=O)(=O)C1 (stereo not given)	/	1%	?	/	2%	2%
CCOC(=O)/C(C#N)=C/c1cc(C)n(-c2ccc(C)cc2)c1C	2%	1.8µM*	2.4µM*	-7%	2.8µM*	1µM*
Cn1cccc1/C=N/NC(=O)c1cccnc1	-7%	0%	?	3%	-2%	8%
O=C(Nc1cccc(F)c1)c1ccc(-c2ccccc2)s1	/	/	2.1µM*	16%	/	/
Cc1ccn2c(=O)cc(COc3ccc(NC(=O)COc4ccc(Cl)cc4)cc3)nc2c1	/	/	5%	/	/	/
COc1ccc(C(=O)Oc2ccc3ccc(=O)oc3c2)cc1	/	-4%	2.7µM*	/	-2%	0%
CC1CCCCN1S(=O)(=O)c1cc2c(=O)nc3ccccn3c2cc1Cl (stereo not given)	/	/	-1%	/	/	/
O=C(CNC(=O)c1cccs1)NCC(=O)OCC(=O)c1ccccc1	/	-2%	0%	/	-3%	7%
c1ccc2c(c1)Cc1cc3cc4c(cc3nc1-2)OCO4	2.8µM*	/	/	0.5µM*	/	/
CCOc1ccccc1NC(=O)c1nnn(-c2ccc3c(c2)OCCO3)c1N	/	-2%	17µM*	/	-4%	?
COc1ccc(OC)c(S(=O)(=O)Nc2cccc(-c3ccc(N4CCCCC4)nn3)c2)c1	/	/	6µM*	/	/	/
COc1cccc(-c2csc(NC(=O)Oc3ccccc3)n2)c1	-9%	21%	12µM*	-6%	25%	1%
C/C(=N\NC(=O)COc1ccc(C(C)(C)C)cc1)c1ccc(-n2ccnc2)cc1	1%	16%	0.38µM*	?	28%	?
Cc1sc2c(c1C)c(=O)n(CCc1ccccc1)c(=O)n2Cc1cccc(F)c1	/	/	-6%	-3%	/	/
CC(C)OC(=O)c1ccc(NC(=O)c2ccco2)cc1	-4%	2.8µM*	13µM*	/	2.5µM*	3.2µM*
C/C(=N\NC(=O)c1ccc(O)cc1O)c1cccnc1	/	11%	9.5µM*	/	24%	?
Cc1cc(/C=N/NC(=O)c2cccs2)c(C)n1-c1cnccn1	/	7.3µM*	4.8µM*	/	2µM*	3.5µM*
CCCC/C=C/C(NC(=O)c1ccc(C(F)(F)F)cc1)c1ccccc1 (stereo not given)	-5%	/	/	-36%	/	/
Clc1ccc(Cc2ccc(SCc3ccccc3)nn2)c(Cl)c1	0%	-5%	-9%	-1%	-3%	-1%
COc1ccc(/C=C(\C#N)C(=O)c2cccn2C)cc1	/	1%	1.5µM*	/	0%	-2%
CCc1cccc(CC)c1NC(=S)NCc1nc2ccccc2[nH]1	0%	0%	0%	17%	-3%	-6%
Cc1ccc(Cn2c(SCC(=O)NCc3ccccc3Cl)nc3ccsc3c2=O)cc1	/	/	4%	/	/	/

Source: PubChem (National Center for Advancing Translational Sciences (NCATS))
